Data: PubChem BioAssay (EPA / NIEHS)
Active and inactive are the calls of the source. The calls were made as follows: active = hit-call score of the fitted dose curve at least 0.9, where 1 is the maximum; inactive = score below 0.9.

Key:
[1] = CEETOX_H295R_TESTO: CeeTox H295R High-throughput Steroidogenesis Assay for Testosterone (TESTO) (AID 2283457); conditions: actives raise or lower the signal;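 as to AC50: cells exposed to chemicals for 48 h before medium collection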
Outline: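 Testosterone synthesis is assessed in human adrenocortical H295R cells after 48 h of chemical exposure, using HPLC-MS/MS of extracted medium. Activity is fitted in both directions against DMSO control.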

[2] = read-out: Tumor necrosis factor receptor superfamily member 6 (Homo sapiens) (UniProt P25445); assay: LTEA_HepaRG_FAS: Life Technologies and Expression Analysis (LTEA) Assay for Fas cell surface death receptor (FAS) using HepaRG (AID 2283447); conditions: mRNA level, 48 h; actives raise or lower the signal
Outline: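 FAS transcript level was measured by TaqMan qRT-PCR against three housekeeping genes after 48 h chemical exposure. Cells were HepaRG, 0.5% DMSO vehicle, with a top concentration of 100 uM and half-log dilutions over eight points, in duplicate.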

[3] = read-out: Fatty acid synthase (Homo sapiens) (UniProt P49327); assay: LTEA_HepaRG_FASN: Life Technologies and Expression Analysis (LTEA) Assay for Fatty Acid Synthase (FASN) using HepaRG (AID 2283448); conditions: mRNA level, 48 h; actives raise or lower the signal
Outline: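 FASN expression changes, up or down relative to 0.5% DMSO, were measured by qRT-PCR in human HepaRG cells after 48 h treatment with chemicals at eight concentrations (half-log steps from 100 uM).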

[4] = read-out: Cyclin Dependent Kinase Inhibitor 1A (CDKN1A), CDKN1A (gene 1026); assay: LTEA_HepaRG_CDKN1A: Life Technologies and Expression Analysis (LTEA) Assay for Cyclin Dependent Kinase Inhibitor 1A (CDKN1A) using HepaRG (AID 2283450); conditions: mRNA level, 48 h; actives raise or lower the signal
Outline: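 Cryopreserved HepaRG cells were plated and cultured 48 h, then switched to serum-free induction medium. Chemicals (eight half-log concentrations, top 100 uM, 0.5% DMSO) were applied for 48 h. Lysates underwent qRT-PCR for CDKN1A with housekeeping normalization.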

[5] = read-out: Cyclin D1 (CCND1), CCND1 (gene 595); assay: LTEA_HepaRG_CCND1: Life Technologies and Expression Analysis (LTEA) Assay for Cyclin D1 (CCND1) using HepaRG (AID 2283451); conditions: mRNA level, 48 h; actives raise or lower the signal
Outline: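 Human liver HepaRG line; 48 h dosing, 8 conc. ≤100 uM, 0.5% DMSO; TaqMan qRT-PCR mRNA, 3 housekeeping genes; bidirectional curve fit vs DMSO.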

[6] = read-out: catalase (CAT), CAT (gene 847); assay: LTEA_HepaRG_CAT: Life Technologies and Expression Analysis (LTEA) Assay for catalase (CAT) using HepaRG (AID 2283452); conditions: mRNA level, 48 h; actives raise or lower the signal
Outline: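 Expression of CAT was quantified by TaqMan qRT-PCR with ACTB/GAPDH/POLR2A normalization after 48 h chemical exposure of HepaRG. Eight-point half-log series, top 100 uM, in 0.5% DMSO; gain or loss fitted against vehicle.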

[7] = read-out: flavin-containing dimethylaniline monooxygenases 3 (FMO3), FMO3 (gene 2328); assay: LTEA_HepaRG_FMO3: Life Technologies and Expression Analysis (LTEA) Assay for flavin-containing dimethylaniline monooxygenases 3 (FMO3) using HepaRG (AID 2283453); conditions: mRNA level, 48 h; actives raise or lower the signal
Outline: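 Differentiated HepaRG cells in serum-free induction medium, exposed 48 h in duplicate to 8 half-log concentrations up to 100 uM in 0.5% DMSO. FMO3 mRNA by qRT-PCR, normalized to ACTB, GAPDH, POLR2A; bidirectional fit vs DMSO.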

[8] = read-out: Cytochrome P450 (CYP1A1), CYP1A1 (gene 1543); assay: LTEA_HepaRG_CYP1A1: Life Technologies and Expression Analysis (LTEA) Assay for Cytochrome P450 (CYP1A1) using HepaRG (AID 2283454); conditions: mRNA level, 48 h; actives raise or lower the signal
Outline: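 Induction of CYP1A1 mRNA in a human hepatic cell line was measured 48 h after dosing, with 1 mM phenobarbital as induction positive control and 0.5% DMSO vehicle as baseline for bidirectional curve fitting.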

[9] = read-out: CFLAR gene, CFLAR (gene 8837); assay: LTEA_HepaRG_CFLAR: Life Technologies and Expression Analysis (LTEA) Assay for CFLAR gene using HepaRG (AID 2283455); conditions: mRNA level, 48 h; actives raise or lower the signal
Outline: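 HepaRG, 48 h exposure, 8-pt conc-response (100 uM top, half-log), 0.5% DMSO vehicle, duplicates. CFLAR expression by qRT-PCR; ACTB/GAPDH/POLR2A normalization; gain or loss fit vs DMSO baseline.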

[10] = read-out: Forkhead box O1 (FOXO1), FOXO1 (gene 2308); assay: LTEA_HepaRG_FOXO1: Life Technologies and Expression Analysis (LTEA) Assay for Forkhead box O1 (FOXO1) using HepaRG (AID 2283456); conditions: mRNA level, 48 h; actives raise or lower the signal
Outline: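 Readout is FOXO1 transcript level by multiplexed qRT-PCR against three housekeeping genes, curve-fitted in both directions relative to 0.5% DMSO vehicle. Human HepaRG cultures received chemicals for 48 h, up to 100 uM in half-log steps.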

[11] = read-out: growth arrest and DNA damage 45 (GADD45A), GADD45A (gene 1647); assay: LTEA_HepaRG_GADD45A: Life Technologies and Expression Analysis (LTEA) Assay for growth arrest and DNA damage 45 (GADD45A) using HepaRG (AID 2283458); conditions: mRNA level, 48 h; actives raise or lower the signal
Outline: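 Cells plated and cultured 48 h, switched to serum-free induction medium, then dosed for 48 h (100 uM top, half-log dilutions, 0.5% DMSO). RNA was isolated and transcript measured by Fluidigm qRT-PCR.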

[12] = read-out: Forkhead box O3 (FOXO3), FOXO3 (gene 2309); assay: LTEA_HepaRG_FOXO3: Life Technologies and Expression Analysis (LTEA) Assay for Forkhead box O3 (FOXO3) using HepaRG (AID 2283459); conditions: mRNA level, 48 h; actives raise or lower the signal
Outline: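 HepaRG, 48 h post-dose; 8 conc., half-log from 100 uM, 0.5% DMSO, duplicates; serum-free induction medium. Readout: FOXO3 mRNA, TaqMan qRT-PCR, housekeeping-normalized. Bidirectional curve fit vs DMSO baseline.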

[13] = read-out: ABC Transporter (ABCB1), ABCB1 (gene 5243); assay: LTEA_HepaRG_ABCB1: Life Technologies and Expression Analysis (LTEA) Assay for ABC Transporter (ABCB1) using HepaRG (AID 2283460); conditions: mRNA level, 48 h; actives raise or lower the signal
Outline: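 Expression of ABCB1 was quantified by qRT-PCR against three housekeeping genes after human HepaRG cultures received test chemicals for 48 hours. Concentrations spanned eight half-log steps topping at 100 uM in 0.5% DMSO; gain or loss of signal was fitted relative to vehicle.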

[14] = read-out: growth arrest and DNA damage 45 (GADD45B), GADD45B (gene 4616); assay: LTEA_HepaRG_GADD45B: Life Technologies and Expression Analysis (LTEA) Assay for growth arrest and DNA damage 45 (GADD45B) using HepaRG (AID 2283461); conditions: mRNA level, 48 h; actives raise or lower the signal
Outline: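 Values are bidirectional concentration-response fits against 0.5% DMSO controls. Underlying data: qRT-PCR mRNA levels in human HepaRG liver cells treated 48 h in serum-free induction medium, eight concentrations topping at 100 uM.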

[15] = read-out: ABC Transporter (ABCC3), ABCC3 (gene 8714); assay: LTEA_HepaRG_ABCC3: Life Technologies and Expression Analysis (LTEA) Assay for ABC Transporter (ABCC3) using HepaRG (AID 2283462); conditions: mRNA level, 48 h; actives raise or lower the signal
Outline: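 Differentiated HepaRG liver cells receive test chemicals at eight concentrations (max 100 uM) for 48 h. Expression of ABCC3 is quantified by qRT-PCR against ACTB, GAPDH and POLR2A, and activity is fitted in both directions against the DMSO control.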

[16] = read-out: ABC Transporter (ABCB11), ABCB11 (gene 8647); assay: LTEA_HepaRG_ABCB11: Life Technologies and Expression Analysis (LTEA) Assay for ABC Transporter (ABCB11) using HepaRG (AID 2283463); conditions: mRNA level, 48 h; actives raise or lower the signal
Outline: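 ABCB11 transcript levels are read by Fluidigm TaqMan qRT-PCR after 48 h chemical treatment of human HepaRG cells. Concentrations span 100 uM downward in half-log steps with 0.5% DMSO; gain or loss is fitted against DMSO controls.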

[17] = read-out: ABC Transporter (ABCC2), ABCC2 (gene 1244); assay: LTEA_HepaRG_ABCC2: Life Technologies and Expression Analysis (LTEA) Assay for ABC Transporter (ABCC2) using HepaRG (AID 2283464); conditions: mRNA level, 48 h; actives raise or lower the signal
Outline: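 Gene expression of ABCC2 was determined by qRT-PCR in HepaRG cells exposed 48 h to chemicals (highest 100 uM, half-log dilutions). Activity was fitted in both directions relative to 0.5% DMSO vehicle.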

[18] = read-out: Broad substrate specificity ATP-binding cassette transporter ABCG2 (Homo sapiens) (UniProt Q9UNQ0); assay: LTEA_HepaRG_ABCG2: Life Technologies and Expression Analysis (LTEA) Assay for ABC Transporter (ABCG2) using HepaRG (AID 2283465); conditions: mRNA level, 48 h; actives raise or lower the signal
Outline: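 Read-out is ABCG2 mRNA induction or loss quantified by qRT-PCR after 48 h chemical treatment of human HepaRG cells, normalized to three housekeeping genes. Concentrations reached 100 uM top in half-log steps; fitting was bidirectional against 0.5% DMSO.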

[19] = read-out: ATP-citrate lyase (ACLY), ACLY (gene 47); assay: LTEA_HepaRG_ACLY: Life Technologies and Expression Analysis (LTEA) Assay for ATP-citrate lyase (ACLY) using HepaRG (AID 2283466); conditions: mRNA level, 48 h; actives raise or lower the signal
Outline: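 HepaRG, 48 h exposure, 8-pt half-log dilutions (top 100 uM), 0.5% DMSO. Readout: ACLY mRNA, TaqMan qRT-PCR, housekeeping-normalized (ACTB/GAPDH/POLR2A). Bidirectional curve fit vs DMSO.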

[20] = read-out: Peroxisomal acyl-coenzyme A oxidase 1 (ACOX1) gene, ACOX1 (gene 51); assay: LTEA_HepaRG_ACOX1: Life Technologies and Expression Analysis (LTEA) Assay for Peroxisomal acyl-coenzyme A oxidase 1 (ACOX1) gene using HepaRG (AID 2283467); conditions: mRNA level, 48 h; actives raise or lower the signal
Outline: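 Measured by qRT-PCR against three housekeeping genes: ACOX1 transcript change in human HepaRG cells after 48 h dosing. Concentrations ran up to 100 uM in half-log steps. Curves were fitted bidirectionally relative to 0.5% DMSO.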

Measured: AC50

Chain of Broad substrate specificity ATP-binding cassette transporter ABCG2 (Homo sapiens) (Q9UNQ0 whole entry, looked up): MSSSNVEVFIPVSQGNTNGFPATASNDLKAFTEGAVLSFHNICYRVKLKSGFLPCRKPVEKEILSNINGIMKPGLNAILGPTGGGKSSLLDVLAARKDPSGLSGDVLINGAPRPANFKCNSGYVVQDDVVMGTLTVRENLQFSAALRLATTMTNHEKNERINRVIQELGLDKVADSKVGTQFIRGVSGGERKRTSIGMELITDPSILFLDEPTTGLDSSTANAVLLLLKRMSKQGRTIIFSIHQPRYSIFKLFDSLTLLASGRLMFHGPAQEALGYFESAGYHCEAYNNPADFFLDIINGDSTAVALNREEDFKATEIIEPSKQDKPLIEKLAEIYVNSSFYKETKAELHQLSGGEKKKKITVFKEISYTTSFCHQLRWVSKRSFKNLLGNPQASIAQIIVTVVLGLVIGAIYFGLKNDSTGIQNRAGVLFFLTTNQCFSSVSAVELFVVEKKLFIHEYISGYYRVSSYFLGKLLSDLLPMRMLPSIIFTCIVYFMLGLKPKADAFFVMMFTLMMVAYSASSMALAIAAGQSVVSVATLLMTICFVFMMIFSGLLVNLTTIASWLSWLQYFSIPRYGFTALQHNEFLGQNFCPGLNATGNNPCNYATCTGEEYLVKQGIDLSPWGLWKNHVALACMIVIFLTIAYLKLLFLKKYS
Chain of Fatty acid synthase (Homo sapiens) (P49327 whole entry, looked up): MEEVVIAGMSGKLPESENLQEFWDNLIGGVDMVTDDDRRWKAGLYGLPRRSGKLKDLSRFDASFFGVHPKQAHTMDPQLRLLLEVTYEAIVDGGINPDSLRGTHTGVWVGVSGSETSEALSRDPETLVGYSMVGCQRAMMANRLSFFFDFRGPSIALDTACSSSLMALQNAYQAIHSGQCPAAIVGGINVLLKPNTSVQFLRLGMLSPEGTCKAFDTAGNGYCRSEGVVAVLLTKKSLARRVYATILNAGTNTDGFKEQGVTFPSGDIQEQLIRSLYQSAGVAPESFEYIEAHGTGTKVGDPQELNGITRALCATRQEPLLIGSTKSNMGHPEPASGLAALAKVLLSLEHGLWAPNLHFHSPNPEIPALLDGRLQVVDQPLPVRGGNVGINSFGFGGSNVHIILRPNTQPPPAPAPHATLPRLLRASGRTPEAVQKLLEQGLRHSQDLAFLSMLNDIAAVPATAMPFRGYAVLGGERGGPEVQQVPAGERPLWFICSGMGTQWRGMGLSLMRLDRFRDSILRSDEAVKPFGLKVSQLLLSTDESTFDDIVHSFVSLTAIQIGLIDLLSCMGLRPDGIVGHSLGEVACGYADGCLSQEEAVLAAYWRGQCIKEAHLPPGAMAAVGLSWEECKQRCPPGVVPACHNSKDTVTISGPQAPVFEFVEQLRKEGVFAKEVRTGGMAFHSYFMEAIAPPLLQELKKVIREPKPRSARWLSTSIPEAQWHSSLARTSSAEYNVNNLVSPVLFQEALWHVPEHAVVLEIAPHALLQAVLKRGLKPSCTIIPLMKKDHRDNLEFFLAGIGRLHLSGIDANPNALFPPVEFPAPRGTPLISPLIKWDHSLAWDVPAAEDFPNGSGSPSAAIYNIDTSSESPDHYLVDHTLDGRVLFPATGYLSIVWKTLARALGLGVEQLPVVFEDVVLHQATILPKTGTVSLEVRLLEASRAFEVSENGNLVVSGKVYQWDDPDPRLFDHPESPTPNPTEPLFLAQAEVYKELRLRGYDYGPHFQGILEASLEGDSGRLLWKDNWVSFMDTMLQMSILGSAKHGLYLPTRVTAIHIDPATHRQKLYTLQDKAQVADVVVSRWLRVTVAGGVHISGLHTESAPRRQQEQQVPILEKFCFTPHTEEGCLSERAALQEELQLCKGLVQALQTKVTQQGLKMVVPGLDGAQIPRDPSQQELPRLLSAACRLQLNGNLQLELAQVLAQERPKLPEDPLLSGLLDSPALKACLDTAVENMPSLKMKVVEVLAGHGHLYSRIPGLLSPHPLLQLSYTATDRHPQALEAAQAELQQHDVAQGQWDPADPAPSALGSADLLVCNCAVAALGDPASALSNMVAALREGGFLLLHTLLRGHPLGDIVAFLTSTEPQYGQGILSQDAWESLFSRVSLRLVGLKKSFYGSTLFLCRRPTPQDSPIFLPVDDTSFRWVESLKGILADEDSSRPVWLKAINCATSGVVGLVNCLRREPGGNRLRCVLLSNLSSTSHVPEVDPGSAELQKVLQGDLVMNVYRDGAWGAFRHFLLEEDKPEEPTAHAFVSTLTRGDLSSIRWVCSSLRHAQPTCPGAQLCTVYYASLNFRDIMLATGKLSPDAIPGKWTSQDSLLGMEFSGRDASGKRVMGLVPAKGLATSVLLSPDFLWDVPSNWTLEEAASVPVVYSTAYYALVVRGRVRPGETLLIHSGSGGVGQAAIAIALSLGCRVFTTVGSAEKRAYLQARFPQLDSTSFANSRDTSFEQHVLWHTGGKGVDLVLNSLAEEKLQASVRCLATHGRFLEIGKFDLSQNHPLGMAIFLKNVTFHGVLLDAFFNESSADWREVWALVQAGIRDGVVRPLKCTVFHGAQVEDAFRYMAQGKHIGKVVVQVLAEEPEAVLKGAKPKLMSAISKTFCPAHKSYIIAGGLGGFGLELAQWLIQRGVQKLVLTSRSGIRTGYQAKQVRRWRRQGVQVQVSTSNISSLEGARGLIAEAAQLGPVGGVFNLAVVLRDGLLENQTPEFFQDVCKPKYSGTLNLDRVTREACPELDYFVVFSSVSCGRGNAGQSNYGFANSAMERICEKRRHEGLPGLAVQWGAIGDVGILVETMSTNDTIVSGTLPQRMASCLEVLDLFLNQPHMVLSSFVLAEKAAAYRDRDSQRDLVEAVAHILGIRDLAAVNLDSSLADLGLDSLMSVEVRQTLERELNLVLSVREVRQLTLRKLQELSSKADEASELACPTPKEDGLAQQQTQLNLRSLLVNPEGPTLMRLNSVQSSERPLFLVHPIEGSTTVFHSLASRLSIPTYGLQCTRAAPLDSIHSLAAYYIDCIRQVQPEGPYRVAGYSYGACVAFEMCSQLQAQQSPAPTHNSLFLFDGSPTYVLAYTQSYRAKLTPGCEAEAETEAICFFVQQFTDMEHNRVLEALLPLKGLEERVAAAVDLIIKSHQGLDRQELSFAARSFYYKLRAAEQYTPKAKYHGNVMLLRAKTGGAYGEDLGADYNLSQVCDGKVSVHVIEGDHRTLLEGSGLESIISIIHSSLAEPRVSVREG

BrCc1cccc(Oc2ccccc2)c1
active: [1] 34.5 µM

Nc1ccc(N)c2c1C(=O)c1ccccc1C2=O
inactive: [1]

CS(=O)(=O)OCCCCOS(C)(=O)=O
not listed: [1]
inactive: all other assays above

OCc1cccc(Oc2ccccc2)c1
active: [1] 50 µM

CCOC(=O)[C@@H](C)Oc1ccc(Oc2nc3ccc(Cl)cc3o2)cc1
inactive: [1]

CCC(C)c1cc([N+](=O)[O-])cc([N+](=O)[O-])c1OC(=O)OC(C)C (centres undefined)
inactive: [1]
